Source: PubChem BioAssay
The list is not random: actives were taken first. Their share in the collection is about 7.3%.
RORgamma inh – inhibitors of mouse ROR gamma transcriptional activity. P51450. Drosophila S2 Gal4-RORgamma UAS-luciferase reporter, 20 h. Potency, µM (titrated, usually from 53.6 µM), actives largely listed as inhibitors. 310,000 compounds, 5.4% hits; note: nearly all actives have a fitted effect of over 60% in size
Target sequence (P51450 whole entry, looked up, the tested form may be a part): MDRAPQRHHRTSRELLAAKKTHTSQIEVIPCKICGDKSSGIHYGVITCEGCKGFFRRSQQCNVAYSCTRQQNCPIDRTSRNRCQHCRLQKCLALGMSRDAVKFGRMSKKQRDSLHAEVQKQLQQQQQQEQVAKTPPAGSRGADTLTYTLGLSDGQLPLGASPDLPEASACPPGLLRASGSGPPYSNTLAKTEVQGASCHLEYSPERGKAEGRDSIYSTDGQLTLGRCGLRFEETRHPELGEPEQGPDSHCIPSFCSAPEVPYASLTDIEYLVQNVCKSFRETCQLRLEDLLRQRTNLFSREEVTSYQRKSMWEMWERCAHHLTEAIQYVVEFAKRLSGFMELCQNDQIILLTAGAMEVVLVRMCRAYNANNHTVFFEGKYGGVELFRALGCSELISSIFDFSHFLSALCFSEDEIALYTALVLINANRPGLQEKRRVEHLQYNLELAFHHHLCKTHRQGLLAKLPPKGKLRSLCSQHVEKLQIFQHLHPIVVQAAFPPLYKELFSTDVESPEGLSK
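Drosophila Schneider cells stably carrying a metallothionein-driven Gal4 DBD–ROR gamma fusion and a UAS-Photinus luciferase reporter were exposed to compound for 1 hr, then induced with copper sulfate (700 uM final) for 20 hr at ambient temperature before luminescence reading.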
Tau FP inhib – tau fibrillization inhibition (FP) | K18 P301L tau heparin fibrillization, Alexa594 FP, 6 h | Potency, µM (titrated, usually from 57.7 µM), most hits filed as inhibitors | 280,000 compounds, 0.39% hits; note: nearly all actives have a fitted effect of over 55% in size
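Steps: dispense K18 P301L tau (15 uM plus 0.24 uM Alexa 594 tracer, final) in pH 7 sodium acetate; add compound; add heparin (20 uM final); incubate 6 hr, 37 C; add ThT (30 uM final); after 1 hr ambient, read FP.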
Tau fluor counter – counter-screen for tau fibril formation inhibitors; tau K18 P301L Alexa594 fluorescence, heparin fibrillization; Potency, µM (series often up to 57.7 µM); 280,000 compounds, 0.93% hits; note: nearly all actives have a fitted effect of over 55% in size
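Human tau K18 P301L (15 uM unlabeled, 0.24 uM Alexa 594-labeled) in 100 mM sodium acetate pH 7 with 20 uM heparin, 6 hr at 37 C. ThT 30 uM added, 1 hr ambient; Alexa 594 FP and total fluorescence read at 555/632 nm.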
VP16 counter – Gal4-VP16 reporter inhibition counter-screen | Drosophila S2 Gal4-VP16 UAS-luciferase, luminescence, 20 h | Potency, µM (series often up to 53.6 µM), actives largely listed as inhibitors | 310,000 compounds, 3.5% hits;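 note: Gal4-VP16 expression switched on by copper sulfate through the metallothionein promoter; nearly all actives have a fitted effect of over 50% in size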
Tau ThT inhib – tau fibrillization inhibition (ThT binding); recombinant tau K18 P301L (four-repeat tau fragment), heparin-induced fibrillization, ThT fluorescence; AID 1460; P10636; 270,000 compounds, 2.1% hits; Potency, µM (series often up to 57.4 µM), hits mostly inhibitors; note: nearly all actives have a fitted effect of over 55% in size
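In this qHTS, human K18 P301L tau is incubated with compound and heparin for 6 hr at 37 C, and Thioflavin T fluorescence then reports fibril load.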
A number is an active result; n = inactive; u = inconclusive; x = not tested or not shown; [ ] = remark or other dose. Calls come from the whole dose curve; as a rule, active = well fitted curve in the direction sought with a large enough effect; inconclusive = small, poorly fitted or top-dose-only effect, or another doubt; inactive = no such curve, though single readings can be large; an effect the other way counts as inactive or inconclusive.

SMILES	RORgamma inh	Tau FP inhib	Tau fluor counter	VP16 counter	Tau ThT inhib
CCN(Cc1nc2ccccc2c(=O)[nH]1)Cc1cc(=O)oc2cc(OC)ccc12	14.1µM	n	n	15.8µM	n
CNC(=S)Nc1ccc([N+](=O)[O-])cc1C	n	n	n	n	n
Cc1nnc(SCC(=O)Nc2sc3c(c2C#N)CCCC3)[nH]c1=O	n[0.365 µM]	n	n	x	n
COC(=O)c1cccc(/C=N/NC(N)=S)c1O	2µM	n	n	7.08µM	n
Oc1cc(O)cc(/C=C/c2ccc(O)c(O)c2)c1	n	n	11.2µM[quencher]	n	7.08µM
CCC(C(=O)Nc1ccc(C(C)=O)cc1)n1cnc2nc3c(cc2c1=O)CCCC3 (configuration not stated)	x	n	n	x	n
COc1cccc(-c2nc(SCC(=O)Nc3ccc4c(c3)OCCO4)c(-c3ccccc3)[nH]2)c1	x	n	5.6µM[quencher]	x	u
NC(=S)N=Nc1c(O)n(Cc2ccc(F)cc2)c2ccccc12	1.3µM	u	n	1.3µM	n
CC(/C=C/c1ccc(N(C)C)cc1)=N\N=C(/N)SC1CC(=O)N(c2ccc(C(=O)O)cc2)C1=O (configuration not stated)	0.79µM	n	n	2.2µM	n
C=CCNC(=S)NNC(=O)C(CC(C)C)CC(C)O (configuration not stated)	n	n	n	n	n
Oc1ccc(CN2CCCCC2)c2cccnc12	7.08µM	n	n	7.94µM	u
CCCCN(CC)Cc1ccc(CNC(=S)Nc2c(C)cc(C)cc2C)o1	3.2µM	n	n	6.3µM	n
COc1ccc(NC(=O)Cn2c(=O)n(CC3CCCO3)c(=O)c3ccccc32)cc1 (configuration not stated)	x	n	n	x	n
COc1ccc(NC(=O)CCCS(=O)(=O)c2nc(-c3ccccc3OC)cc(C(F)(F)F)n2)c(OC)c1	x	n	n	x	n
N#CCSc1nc2ccccc2c(=O)n1CC1CCCC1	n	n	n	n	n
CC(=O)c1ccc(C2C=CC(Oc3ccc(F)cc3C)C(CO)O2)cc1 (configuration not stated)	n[10 µM]	n[11.6 µM]	n[11.6 µM]	n[10 µM]	n[11.5 µM]
CN(C)CC(C)(C)CNC(=O)CC1C(=O)NCCN1Cc1ccc(-c2ccccc2)cc1 (configuration not stated)	n	n	n	n	n
O=C1C=C(NCc2ccccc2)c2ccccc2C1=O	15.8µM	u	n	u	14.1µM
Cc1nc(C(=O)NCC(=O)c2ccc(Cl)cc2)c(C(F)(F)F)o1	u	n	n	n	n
Cc1cc(-c2ccccc2)nc(N/N=C/c2ccc(O)cc2O)n1	u	x	x	n	x
Fc1ccc(/C=N/NC(=S)NCCc2ccccc2)cc1F	7.08µM	x	x	8.91µM	x
CC1CCN(S(=O)(=O)c2ccc3nc(NCc4ccc(F)cc4)ccc3c2)CC1	x	u	u	x	n
CCOC(=O)c1ccc(NC(=O)CCc2c(C)nc3nc[nH]n3c2=O)cc1	x	n	n	x	n
COC(=O)c1ccc2c(=O)n(-c3ccc(OC)cc3)c(=S)[nH]c2c1	2.82µM	n	n	5.62µM	n
COc1ccccc1NS(=O)(=O)c1cc(NC(=O)c2[nH]c(C)c(C(C)=O)c2C)ccc1N1CCOCC1	n	u	13µM[quencher]	n	n
SMILES	RORgamma inh	Tau FP inhib	Tau fluor counter	VP16 counter	Tau ThT inhib
O=C(Nc1ccccc1F)c1ccc([N+](=O)[O-])s1	12.6µM	n	n	n	u
Oc1cccc2c(NC(=S)Nc3ccc(OC(F)F)cc3)cccc12	u	u	16µM[quencher]	11µM	11µM
COc1ccc(S(=O)(=O)Nc2ccc(Cc3ccncc3)cc2)cc1OC	u	x	x	7.94µM	x
COc1ccc(S(=O)(=O)N2CCN(C(=O)Nc3ccccc3OC)CC2)cc1	n	x	x	n	x
CC(C)Oc1cccc(-c2cc(C(=O)NC(=S)N(C)c3ccccc3C(=O)O)c3ccccc3n2)c1	11µM	n	n	u	n
CCCOc1ccc(C(=O)C(CN2CCOCC2)c2ccccc2)cc1 (configuration not stated)	13µM	n	n	u	n
CCCCCCCc1ccc(C2NC(=S)NC3=C2C(=O)c2ccccc23)cc1 (configuration not stated)	5.6µM	n	n	u	n
COc1cc(OC)c(N(C)C(=O)c2c(C)oc3ncn(CC(C)C)c(=O)c23)cc1Cl	x	n	n	x	n
N#CCSc1nc2ccc(N3CCCCC3)cc2c(=O)n1Cc1ccccc1	3.5µM	n	u	u	u
FC(F)Oc1ccc(NC(=S)NCCc2ccccn2)cc1	4.5µM	n	n	5µM	n
O=c1c2c([nH]n1-c1ccccc1)CCCC2	n	n	n	n	n
Cc1ccsc1C1C=C(c2cccc(Br)c2)Nc2ncnn21 (configuration not stated)	7.94µM	n	n	u	n
Cc1ccc(-c2ccc(=O)n(Cc3c(F)cccc3Cl)n2)cc1	n	x	x	n	x
COC(=O)/C=C1\S/C(=N/NC(=O)c2ccc(OC)cc2)NC1=O	n	n	n	n	n
CCOc1ccccc1N(C)C(=O)Cn1cnc2onc(-c3ccc(F)cc3)c2c1=O	x	u	n	x	n
COc1ccc(-c2csc(NC(=S)NC(=O)/C=C/c3ccco3)n2)cc1Br	7.94µM	n	n	u	u
